Screening data as filed in PubChem.
Akt phos inh = inhibitors of Akt phosphorylation; hit rate 0.32% among 360,000; activity change, % for hits at 50 µM; Neuro2A IGF-stimulated pAkt S473 HTRF, 20 min; hits give low values; in the data active = activity change below about -80%; inconclusive = mostly about -51% to -80%; also: % is scaled to controls: 0 for no effect and ±100 for the full control effect
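Single-point screen (50 µM final compound) in Neuro2A cells stimulated 20 min with 6 nM IGF at 37 deg C. After lysis, Ser473-phosphorylated Akt read by HTRF (ex 330 nm, em 615/665 nm) as the 665/615 ratio.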
gsp agonist = agonists of gsp mutant (McCune-Albright syndrome); gsp mutant cells, cAMP HTRF, 30 min; Potency, µM (doses to about 76.9 µM), without a hit: at the top dose activation (cAMP increase), most hits filed as activators; hit rate 0.13% among 340,000; AID 624287; active = well fitted activation curve with a large enough effect; inconclusive = small, poorly fitted or top-dose-only effect, or another doubt; inactive = no such curve, though single readings can be large or run the other way; cell line not stated here;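 also: phosphodiesterase inhibitor Ro 20-1724 added with compounds to block cAMP breakdown; potency is read from the fitted curve at half-maximal effect; nearly all actives have a fitted effect of over 60% in size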
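Cells in DMEM/10% FBS with G418 were pretreated with compounds in DMSO plus […] (300 uM stock) for 30 min at 37C. cAMP was measured by HTRF (cAMP-d2 plus anti-cAMP antibody-K) after 30 min at room temperature.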
gsp antag = antagonizes gsp, the McCune-Albright syndrome mutation; AID 624288; gsp-mutant cells, cAMP HTRF, 30 min; Potency, µM (top dose mostly 76.9 µM), for the others: top-dose activity change, negative = inhibition, hits mostly inhibitors; hit rate 0.4% among 340,000; calls by dose curve; cell line not stated here;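 also: intracellular cAMP measured with PDE inhibitor Ro 20-1724 present during compound exposure; potency is read from the fitted curve at half-maximal effect; % is scaled to controls: 0 for no effect and ±100 for the full control effect; nearly all actives have a fitted effect of over 65% in size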
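Cells, 2000/well, grown 16–24 h in DMEM 10% FBS with 0.5 mg/ml G418, then compounds plus […] (300 uM addition stock), 30 min at 37C. cAMP read by HTRF (cAMP-d2 and anti-cAMP antibody-K in lysis buffer) after 30 min RT.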
RXFP1 agonist = RXFP1 (human) receptor agonism. Q9HBX9. HEK293T-RXFP1 cAMP TR-FRET, 30 min; response scale: percent of porcine relaxin response, buffer zero. AID 2676. Potency, µM (titrated, usually from 57.5 µM), inactives show at the top dose activation, most hits filed as activators. hit rate 0.3% among 370,000; active = well fitted activation curve with a large enough effect; inconclusive = small, poorly fitted or top-dose-only effect; also: potency is read from the fitted curve at half-maximal effect; % is scaled to controls: 0 for no effect and ±100 for the full control effect; nearly all actives have a fitted effect of over 60% in size
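HEK293T cells stably expressing RXFP1 were pretreated with the PDE4 inhibitor Ro 20174, exposed to compounds for 30 min at 37C, lysed, and cAMP was read by TR-FRET. Data normalized to buffer (basal) and 29 nM porcine relaxin (100%).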
RXFP1 antag = blocks the human relaxin receptor RXFP1; Q9HBX9; HEK293-RXFP1, relaxin-stimulated cAMP HTRF, 30 min; hits give low values; activity change, negative = inhibition, % at 57.5 µM; hit rate 0.59% among 350,000;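 active = activity change of -60% or lower, but not beyond a set lower limit; inconclusive = change between -60% and -40%, or beyond the set limit; inactive = change above -40%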; also: % is scaled to controls: 0 for no effect and ±100 for the full control effect
Starred values were filed as active, the others as inactive; i = inactive; ? = inconclusive; . = no result given; [ ] = remark or other dose. Sampled rows, rich in hits. Any-hit rate of the full collection: about 1.2%.

SMILES | Akt phos inh | gsp agonist | gsp antag | RXFP1 agonist | RXFP1 antag
O=C(Nc1ccccc1)c1cccnc1N1CCCC1 | i | -11% | 15% | 0% | 1
CC(C)OC(=O)CSc1nc2cc3c(cc2cc1C#N)OCO3 | -97%* | ? | 20% | 5% | -8
CCN(C(=O)c1ccco1)c1nnc(-c2ccc(OC)cc2)s1 | i | 32µM* | -1% | ? | -14
Cc1ccc(S(=O)(=O)N2CCCc3cc(NC(=O)c4ccc(C(F)(F)F)cc4)ccc32)cc1 | . | . | . | 0% | -4
CCCn1c2ccccc2c2cnn(CC(=O)Nc3cc(OC)c(OC)c(OC)c3)c(=O)c21 | . | . | . | 1% | 17
CCOc1ccc(NC(=O)c2nn(C)c3c2COc2ccccc2-3)cc1 | . | . | . | -3% | 3
Cc1ccccc1N1CC(C(=O)Nc2nnc(SCCN3CCOCC3)s2)CC1=O (configuration not stated) | i | ? | 32µM* | 0% | 4
N#C/C(=C/c1ccc(Sc2nc3ccccc3[nH]2)o1)c1cccc(F)c1 | i | 17% | 35µM* | -1% | -2
CC(=O)NC(c1ccco1)c1cc(Cl)c2ccc(N(C)C)nc2c1O (configuration not stated) | . | . | . | 1% | .
Cc1cc(C)cc(NC(=S)NCC2CCCO2)c1 (configuration not stated) | -115%* | 14% | 6% | 1% | 4
Cc1ccc(C)c(NC(=O)C2CCCN2S(=O)(=O)c2ccc3c(c2)CCCC(=O)N3)c1 (configuration not stated) | . | . | . | 0% | .
NCCNC(=O)c1ccc(Cl)cn1 | . | . | . | . | 6
COCCc1nn2c(=O)cc(COC(=O)C(c3ccccc3)c3ccccc3)nc2s1 | . | . | . | 2% | -24
CCOc1ccc(C(=O)NCCn2cc(SCC(=O)Nc3ccccc3)c3ccccc32)cc1 | . | . | . | -1% | .
CC(C)(C)OC(=O)N1CCC(c2c(C(=O)N3CCN(c4ccccn4)CC3)cnn2-c2cccc(F)c2)CC1 | . | . | . | -4% | -8
CC1(C)NC(=O)N(CC(=O)Nc2ccc(-n3cnnn3)cc2)C1=O | i | -31% | 11% | . | -71*
Cc1ccc(NC(=O)Cn2c(=O)n(CCCCC(=O)NCc3ccco3)c(=O)c3ccccc32)cc1 | -113%* | 27% | -3%[15.4 µM] | 2% | -18
CCc1ccc(NC(=O)CSC2=Nc3ccccc3C3=NC(CC(=O)NC4CCCCC4)C(=O)N23)cc1 (configuration not stated) | . | . | . | 1% | -70*
COc1ccc(CNC(=O)CN2CCN(C(c3ccccc3)c3ccccc3)CC2)cc1 | i | 9% | -17% | 1% | -25
CCN(CC)S(=O)(=O)c1ccc(Cl)c(NC(=O)CSc2cccc[n+]2[O-])c1 | i | 8.9µM* | 12% | 25µM* | -1
CC(=O)Nc1ccc(C(=O)CSc2ncn(-c3ccccc3)n2)cc1 | -120%* | -29% | -31% | 3% | -10
CCC(C(=O)Nc1ccc(C)c(Cl)c1)n1c(=O)c(-c2ccccc2NC(C)=O)nc2ccccc21 (configuration not stated) | . | . | . | -2% | -10
OC(COc1ccc2c(c1)CCC2)Cn1cnc2ccccc21 (configuration not stated) | -123%* | -14% | 1% | 0% | -21
Cc1ccc(Nc2cc(C)nc3ccc(C)cc23)cc1 | i | 1% | 5% | 1% | -82*
CCCCOC(=O)CNc1n[nH]c(=S)[nH]c1=O | i | ? | 6% | ? | -63*
Cc1ccc(C2=NC(C)(C)N=C2SCC(=O)Nc2ccc(Cl)cc2)cc1 | i | -27% | -16% | 0% | -64*
O=C(NCC12CC3CC(CC(C3)C1)C2)c1nc2ncccn2n1 | -119%* | -7% | 4% | 0% | -6
Cc1ccc(NC(=O)/C(C#N)=C/c2cc(C)n(-c3ccc(Br)cc3)c2C)cc1C | . | . | . | 0% | -63*
COC(=O)c1cc2oc3ccccc3c2n1Cc1nc(-c2cccc(C)c2)oc1C | . | . | . | 3% | -9
